Assay results as given in PubChem BioAssay (NCI).
About 83,000 compounds went through this panel and 20% of them were active in at least one assay; those are over-represented in the sample as a whole.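 Method: cells in 96-well plates; compound added at one concentration; 48 h incubation; percent growth measured; values under 10 scored active.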 Active and inactive are the calls of the source.

Each compound was assayed on NCI-H522 lung (assay: NCI-60 one-dose screen, 48 h (100 = growth as untreated, 0 = no growth, -100 = all killed)). Conditions: 10 µM unless noted.
Method: Growth inhibition of the NCI-H522 human Non-Small Cell Lung tumor cell line is measured as a screen for anti-cancer activity. Cells are grown in 96 well plates and exposed to the test compound for 48 hours. Compounds are tested at a single concentration, which is 10^-5 M for most compounds. The reported endpoint is percent growth (GI% or GIPRCNT), where numbers from 0 - 100% represent growth inhibition, and numbers from -100% - 0 represent cell death. For example, a value of 40 represents 60% growth inhibition. A value of 0 means no net growth occurred over the course of the experiment. A value of -40 indicates 40% of cells at the beginning of the experiment died by the end of the experiment. A value of -100 means all cells are dead at the end of the experiment.
NCI-60 Human Tumor Cell Lines Screen was performed using the standard one-dose NCI protocol, which is described in more detail at https://dtp.cancer.gov/discovery_development/nci-60/default.htm.
Compounds with GIPRCNT values below 10 were considered active. Activity score was based on GIPRCNT using the following formula: […]
Score is 0 for GIPRCNT values of 100 or above, 50 for GIPRCNT values of 0, and 100 for GIPRCNT values of -100.

Structure (SMILES)	growth
N#Cc1c(-c2cccc(Cl)c2)cc(-c2cccnc2)[nH]c1=O	76.1% (inactive)
CCOc1ncc([N+](=O)[O-])c(OCC)n1	99.9% (inactive)
O=CN1N=C(c2cccc(Nc3ccnc4cc(Cl)ccc34)c2)CC1c1ccc(Cl)cc1 (stereo not given)	-17.4% (active)
O=C(c1cccc(N2CCOCC2)n1)c1c[nH]c2ccccc12	88.3% (inactive)
C[C@@H]1CN(c2cnc(C(=O)Nc3cc(F)cc4cccnc34)cn2)C[C@H](C)N1	51.7% (inactive)
CC(C)n1c2ccc(Br)cc2c2c3c(c4c5ccccc5ccc4c21)C(=O)NC3=O	71.9% (inactive)
COc1ccc2cc(C(=O)N3CCC([C@@H](C)C(=O)NCc4ccc5c(c4)OCO5)CC3)[nH]c2c1	-6.66% [50 µM] (active)
O=c1cc(C(F)(F)F)c2cc(-c3cc4ccccc4c(=O)o3)c(O)cc2o1	31.3% (inactive)
COc1ccc(C2[C@@H](c3ccccc3)C(=O)N2c2cc(OC)c(OC)c(OC)c2)cc1F (stereo not given in full)	-34.2% (active)
CC(C)Cc1nc(Nc2ccccc2)[nH]c(=O)c1C#N	17.3% (inactive)
C#COc1cccc(Nc2ncnc3cc(NC(=O)[C@H](C)Cl)ccc23)c1	-46.2% [6.25 µM] (active)
C#Cc1cccc(NC(=O)C2CCCCN2C(=O)CCl)c1 (stereo not given)	-57% [8.25 µM] (active)
Clc1ccc(Nc2ncc(Cc3cccc(Cl)c3Cl)s2)cc1	80.2% (inactive)
O=S(O)c1cc(Cl)cc(Cl)c1OCc1ccccc1	96.2% (inactive)
CNCC[C@H](Oc1cccc2ccccc12)c1cccs1	81.4% (inactive)
O=C(Nc1cc(Cl)cc(Cl)c1)Oc1c(Cl)c(Cl)c(Cl)c(Cl)c1Cl	38.9% (inactive)
O=C1c2cccnc2C(=O)c2c1c(C(=O)OCCc1ccccn1)c1ccccn21	-50.4% (active)
CC(C)C1C2=C(NCCN1C(=O)c1ccncc1)C(C)(C)N(Cc1ccccc1)C2=O (stereo not given)	80.9% (inactive)
COc1ccc(-c2cc(-c3cn(-c4cccc(Cl)c4)nc3-c3ccc(OC)cc3)on2)cc1	74.8% (inactive)
CCN1C2CCC1/C(=C\c1ccccc1)C(=O)/C2=C/c1ccccc1	41.3% (inactive)

Structure (SMILES)	growth
CCOc1ccc(/C=C/C(=O)c2cccc(OCCCOc3cccc(C(=O)/C=C/c4ccc(OCC)cc4)c3)c2)cc1	74% (inactive)
COc1cc(-c2cc(-c3ccc(Nc4nc(Nc5ccc(Cl)cc5)nc(Nc5ccc(Cl)cc5)n4)cc3)no2)cc(OC)c1OC	76.5% (inactive)
CCn1cc(C(=O)N/N=C/c2ccccc2)c(=O)c2cc(F)c(N3CCNC(C)C3)c(F)c21 (stereo not given)	-75.3% (active)
CNC(=O)c1cc(Oc2ccc3c(c2)sc2nc(-c4cc(C(F)(F)F)cc(C(F)(F)F)c4)cn23)ccn1	35% (inactive)
O=C(NN1C(=O)CSC1c1cccc([N+](=O)[O-])c1)c1ccc(NC(=O)c2ccccn2)cc1 (stereo not given)	95.3% (inactive)
COc1ccc(C2C3=C(COC3=O)N(CCO)c3cc4c(cc32)OCO4)cc1OC (stereo not given)	66.2% (inactive)
O=C(NC1CCC(Br)CC1)C1CCCC(S(=O)(=O)NC2CCCCC2)C1 (stereo not given)	-3.79% [25 µM] (active)
CCn1cc(C(=O)N/N=C/c2cccc(F)c2)c(=O)c2cc(F)c(N3CCNC(C)C3)c(F)c21 (stereo not given)	-29.8% (active)
CC(C)(C)CC(C)(C)Nc1c(-c2c(O)c3ccccc3oc2=O)nc2sc3ccccc3n12	32.8% (inactive)
O=S(=O)(NCCNc1nccc(-c2c(-c3ccc(F)c(O)c3)nc3sccn23)n1)c1ccc(Cl)cc1	22.2% (inactive)
CC12OC(CC(O)C1O)n1c3ccccc3c3c4c(c5c6ccccc6n2c5c31)C(=O)N(CCN1CCCC1)C4=O (stereo not given)	-0.973% (active)
CCCc1cc(=O)oc2c(C(=O)CC(C)C)c(O)c(CC=C(C)C)c(O)c12	16% (inactive)
COc1ccc(/C=C(/C(=O)N2CCNCC2)c2cc(OC)c(OC)c(OC)c2)cc1O	0.313% (active)
O=C(Cc1ccc(/C=C/C(=O)c2ncc[nH]2)cc1)Nc1cc(F)c(F)c(F)c1	49.1% (inactive)
Cc1ccc2c(/C=C/C(=O)c3cc(CN4CCOCC4)c(O)c4nc(C)ccc34)cc(CN3CCOCC3)c(O)c2n1	-54.8% (active)
O=C(CCCCCCCC(=O)N1CCCCC1)N1CCCCC1	88.8% (inactive)
Cc1cc(Cl)nc(N2CCN(CCNc3ccnc4cc(Cl)ccc34)CC2)n1	51.8% (inactive)
COc1cc(/C=C/c2cc(/C=C/c3ccc(O)c(OC)c3)n(C(=O)Nc3ccc(Cl)cc3)n2)ccc1O	-4.94% (active)
C(=C(\C1=NCCN1)n1ccc2ccccc21)/c1ccccc1	89.7% (inactive)
CN(C)c1ccc([C@@H](C(=O)Nc2cccc([N+](=O)[O-])c2)N(C(=O)c2cc3ccccc3[nH]2)c2cccc([N+](=O)[O-])c2)cc1	92.3% (inactive)
